Many of the other results were omitted from the sample, so hits are more common in it than they were.
Sfp inh = inhibitors of Bacillus subtilis Sfp phosphopantetheinyl transferase. Potency, µM, usual class: inhibitors. actives 3.5% (n = 310,000). AID 1490. Biochemical Sfp PPTase activity, qHTS. Q9F4F7;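 note: the enzyme is Sfp with the accession as filed and its product quenches rhodamine fluorescence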
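Reaction rates are the 30-min fluorescence difference (ex 525, em 598 nm) in wells containing 15 nM Sfp, 5 uM rhodamine-CoA and 12.5 uM BHQ-2-YbbR at pH 7.6 with 10 mM MgCl2.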
Glioma ERSR ind = induces the endoplasmic reticulum stress response in human glioma cells. U87-MG GRP78 promoter luciferase reporter, 16 h. actives 0.02% (n = 420,000). Potency, µM, most hits filed as activators; note: series mostly up to about 76 µM; nearly all actives have a fitted effect of over 35% in size
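Stably transfected U87-MG glioma cells carrying a GRP78-based luciferase sensor; 16 h compound incubation. Luminescence end-point read 10 min after Bright-Glo addition at room temperature.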
VDR inhibitor = inhibitors of human vitamin D receptor | VDR-SRC2-3 peptide fluorescence polarization, 2 h | Potency, µM, usual class: inhibitors | actives 0.93% (n = 400,000)
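VDR–SRC2-3 interaction, FP format. Cmpds 23 nl via pintool, brief spin, 2 h ambient incubation.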
G9a inh = G9a (human) methyltransferase inhibition | Q96KQ7 | G9a H3K9 monomethylation, AlphaScreen, 2 h | Potency, µM (doses to about 102 µM), hits mostly inhibitors | actives 8.8% (n = 350,000) | AID 504332; note: nearly all actives have a fitted effect of over 75% in size
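Compounds were preincubated with 20 nM G9a for 15 min, after which biotinylated H3K9 peptide (500 nM) and SAM (20 uM) started a 2 h room-temperature reaction. Monomethylated product was quantified by antibody-based AlphaScreen chemiluminescence.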
ALOX12 inh = inhibitors of human 12S-lipoxygenase ALOX12 | P18054 | purified 12hLO, xylenol orange hydroperoxide absorbance | Potency, µM (series often up to 108 µM), actives largely listed as inhibitors | actives 1.1% (n = 580,000) | AID 1671190
Target sequence (P18054 whole entry, looked up): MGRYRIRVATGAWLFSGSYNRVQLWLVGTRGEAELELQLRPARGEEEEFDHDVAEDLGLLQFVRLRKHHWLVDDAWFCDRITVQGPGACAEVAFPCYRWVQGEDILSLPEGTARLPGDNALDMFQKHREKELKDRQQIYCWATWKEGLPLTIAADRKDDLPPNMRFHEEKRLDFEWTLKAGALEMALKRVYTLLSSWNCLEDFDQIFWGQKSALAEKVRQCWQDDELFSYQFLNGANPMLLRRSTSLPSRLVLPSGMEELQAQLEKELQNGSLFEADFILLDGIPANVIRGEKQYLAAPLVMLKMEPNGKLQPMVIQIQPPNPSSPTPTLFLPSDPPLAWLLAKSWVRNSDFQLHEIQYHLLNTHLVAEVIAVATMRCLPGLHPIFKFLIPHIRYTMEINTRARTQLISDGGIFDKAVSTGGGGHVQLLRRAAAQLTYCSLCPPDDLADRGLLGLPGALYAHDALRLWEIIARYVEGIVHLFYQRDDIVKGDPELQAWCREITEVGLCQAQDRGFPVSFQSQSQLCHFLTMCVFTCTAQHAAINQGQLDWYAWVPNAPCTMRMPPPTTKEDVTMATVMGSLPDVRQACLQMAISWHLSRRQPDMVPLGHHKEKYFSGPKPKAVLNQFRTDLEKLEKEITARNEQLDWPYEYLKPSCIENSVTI
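Hydroperoxide product was detected by ferrous iron/xylenol orange as the 573 to 405 nm absorbance ratio. Arachidonic acid at 40 uM (final) was turned over for 30 min at room temperature by 150 nM human 12hLO, pH 7.0 Hepes buffer, after 15 min compound preincubation.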
Numbers stand for hits; i = inactive; ? = inconclusive; nt = no result given; ! = not confirmed by another sample; [ ] = another dose, or the depositor's remark. Calls come from the whole dose curve; as a rule, active = well fitted curve in the direction sought with a large enough effect; inconclusive = small, poorly fitted or top-dose-only effect, or another doubt; inactive = no such curve, though single readings can be large; an effect the other way counts as inactive or inconclusive.

SMILES | Sfp inh | Glioma ERSR ind | VDR inhibitor | G9a inh | ALOX12 inh
O=C(NCc1ccc(S(=O)(=O)NC2CCCCC2)s1)c1ccccc1 | i | i | i | ? | i
COc1ccc(Nc2nc(NCc3ccc4c(c3)OCO4)nc3nccnc23)cc1 | nt | nt | nt | nt | i
Cc1cc(C)n(-c2nc3c(c(=O)[nH]c(=O)n3C)n2C/C=C/c2ccccc2)n1 | nt | nt | nt | nt | i
C/C(=N\Nc1ccc(Cl)cc1)c1c(O)cc(C)oc1=O | i | i | i | 1.6µM | ?
Cc1ccc(-n2c(-c3ccc(Cl)cc3)n[nH]c2=S)c(C)c1 | i | i | i | 5.6µM | ?
COc1ccc(C(CC(=O)NCc2ccccc2)Sc2n[nH]c(-c3ccc(F)cc3)n2)cc1 (centres undefined) | nt | nt | nt | nt | i
O=C(CSc1ncc(C(F)(F)F)cc1Cl)N1CCc2ccccc21 | nt | nt | nt | nt | i
COc1cccc(CC(=O)N2CCC3(CC2)NC(=O)N(c2ccccc2)N3)c1 | nt | nt | nt | nt | 3.2µM
COc1ccc(C(=O)OC2=C(C(=O)c3ccccc3)N(C)S(=O)(=O)c3ccccc32)cc1OC | nt | i | i | 20µM | i
Cc1ccc(C(=O)N(C)Cc2ccsc2)s1 | nt | nt | nt | nt | i
COc1ccc(CNC(=O)N2CCN(S(=O)(=O)c3c(Cl)cccc3Cl)CC2)cn1 | nt | nt | nt | nt | i
CC(N)=NCCCC[C@@H](N)C(=O)O | nt | i | i | 10µM! | nt
COc1ccc(/C(Cl)=C(/C=N/O)c2ccc(OC)cc2)cc1 | nt | nt | nt | nt | i
CCOC(=O)/C(C#N)=C/c1c(Oc2cccc(C)c2)nc2c(C)cccn2c1=O | 89µM | i | i | i | i
COc1ccc2c(c1)c(C(C(=O)O)N1CCN(c3cccc(Cl)c3)CC1)cn2CCC(=O)O (centres undefined) | nt | nt | nt | nt | i
COc1ccc(C(=O)C(C)Oc2ccccc2Cl)cc1 (centres undefined) | nt | nt | nt | nt | i
CCOc1ccc(OCC)c(NC(=O)C2C3C=CC(O3)C2C(=O)NCc2ccco2)c1 (centres undefined) | i | i | i | 50.1µM | i
O=[N+]([O-])c1ccc(N2CCN(C(=S)c3cccc([N+](=O)[O-])c3)CC2)cc1 | 5.6µM | i | ? | 2µM | i
CCCCCC1=CCC/C1=N\NC(=O)C(N)=O | nt | nt | nt | nt | i
O=C(CCC1CCCC1)NC1CCCc2ccccc21 (centres undefined) | nt | nt | nt | nt | i
O=C1C2C3C=CC(C4CC34)C2C(=O)N1/N=C/c1c[nH]c2ccccc12 (centres undefined) | i | i | i | 50µM | i
C/C=C\C=C/C(=O)Nc1cccc(C2=NOC3(C2)C[C@@H](C(N)=O)N(C(=O)COc2ccc(Cl)cc2)C3)c1 (some centres undefined) | 20µM | i | ? | ? | ?
CCN(CC)c1ccc(NC(=O)C2CCCN(S(=O)(=O)c3cnc[nH]3)C2)c(C)c1 (centres undefined) | i | i | i | 35µM | i
CCN1CC(CN(C)Cc2nc(C3CC3)no2)Oc2ccccc21 (centres undefined) | nt | nt | nt | nt | i
O=C(c1cc(F)ccc1F)N1CCCC2(C1)NC(=O)N(Cc1ccc(Cl)cc1)C2=O (centres undefined) | nt | nt | nt | nt | i
SMILES | Sfp inh | Glioma ERSR ind | VDR inhibitor | G9a inh | ALOX12 inh
Cc1ccc(/C(O)=C2\C(=O)C(=O)N(CC(C)O)C2c2cccc(F)c2)cc1 (centres undefined) | i | i | i | i | 18µM
CCOC(=O)Cc1ccc(NC(=O)Nc2nnc(N(C)Cc3ccccc3)s2)cc1 | nt | nt | nt | nt | i
C=CCn1c(NC(=O)c2ccccc2Cl)c(C#N)c2nc3ccccc3nc21 | 79.4µM | i | 35.5µM | i | i
Cc1cccc(NC(=O)CSc2cccc3cccnc23)c1 | i | i | i | i | ?
Cc1cc(OCC(=O)N2CCC(c3nc4ccccc4o3)CC2)ccc1C(C)C | nt | nt | nt | nt | i
CC(/C=C/c1ccco1)=N\NC(=O)CNc1ccc2ccccc2c1 | i | i | i | 5.6µM | i
CCOc1ccc(Oc2ccc(S(=O)(=O)N3CCOCC3)cc2NC(=O)C2=COCCO2)cc1 | nt | i | i | i[2.33 µM] | i
CC1=C(C(N)=O)C(c2ccccc2[N+](=O)[O-])n2ncnc2N1 (centres undefined) | 39.8µM | i | 25.1µM | 28.2µM | i
COc1ccc(OC)c(NC(=S)N(CCc2c(C)[nH]c3ccccc23)Cc2cccs2)c1 | i | i | i | 56µM | i
COc1ccc(NC(=O)c2ccc(CN3CCN(c4ccccc4)CC3)cc2)cc1 | i | i | i | ? | i
C=CCNC(=S)NN=C1CCCCCCC1 | i | i | i | i | 14.1µM
COCCN(Cc1cnn(-c2ccccc2C)c1)CC1CC1 | nt | nt | nt | nt | i
COc1ccc(C2CC(=O)Oc3ccc(O)cc32)cc1 (centres undefined) | ? | i | i | 35µM | nt
CCOc1ccc(-c2nc3scc(-c4cccs4)c3c(=O)[nH]2)cc1 | i | i | i | i | i
COc1cc(CNc2nc3c(C)cc(C)cc3s2)ccc1O | i | i | i | 44.7µM | ?
C[C@@H](NS(=O)(=O)c1ccccc1)c1onc(-c2cccnc2)c1C(=O)O | nt | nt | nt | nt | i
Cc1cc(N2CCN(C)CC2)nc2ccc(NC(=S)NCCN3CCc4ccccc4C3)cc12 | i | i | i | 32µM | ?
Cc1ccc(CCC(=O)N(C)Cc2cccs2)cc1 | nt | nt | nt | nt | i
Cc1ccc(S(=O)(=O)Nc2nc(C)c(NC(=O)OCCCl)s2)cc1 | 50µM | i | 89µM | i[2.33 µM] | ?
c1ccc2c(c1)Cc1cccnc1-2 | nt | nt | nt | nt | i
COc1cc(/C=N/Nc2ccccn2)ccc1O | ? | i | i | ? | i
Cc1cc(Nc2ccccc2C)c2c([N+](=O)[O-])cc(C)c(C)c2n1 | nt | nt | nt | nt | i
Cc1nc(N2CCCCC2)sc1C(=O)c1ccc(Cl)c([N+](=O)[O-])c1 | ? | nt | nt | 14µM | nt
Cc1ccc(C(=O)NCC(=O)NCC#Cc2cccc(C(F)(F)F)c2)cc1 | nt | nt | nt | nt | i
CN1c2ccsc2/C(=N/Nc2ccccc2)CS1(=O)=O | ? | i | i | 25µM | ?
SMILES | Sfp inh | Glioma ERSR ind | VDR inhibitor | G9a inh | ALOX12 inh
CCOC(=O)CC1=NN(c2ccccc2)C(=O)/C1=C\c1ccc(OC)cc1OC | i | i | 50.1µM | 10µM | ?
COc1ccc2nc(C)c(C(=O)NC34CC5CC(CC(C5)C3)C4)cc2c1 | nt | nt | nt | nt | i
O=C(CSc1nnc(-c2ccncc2)n1-c1ccc(Cl)cc1)c1c[nH]c(C(=O)N2CCCC2)c1 | nt | nt | nt | nt | i
CC1(C)C2CCC(C2)C1(C)NC(=O)CN1CCCC1 (centres undefined) | i | i | i | 5µM | ?
CC(=O)c1nc(N2C(=O)CC(Cc3ccc(C)cc3)C2=O)sc1C (centres undefined) | i | i | i | 1.4µM | i
Cc1cc2cc(CNC(=O)c3ccc(S(=O)(=O)N4CCCCC4)cc3)ccc2n1C | ? | i | i | 50µM | ?
Cc1ccc(-c2nn(Cc3ccccc3)cc2/C=C/C(=O)O)cc1 | i | i | i | i | i
Cc1cc(Nc2ccc(N(C)C)cc2)n2ncnc2n1 | i | i | i | 45µM | i
c1ccc2[nH]c(-c3ccnc4ccccc34)nc2c1 | 79.4µM! | i | i | 8.91µM! | ?
COc1cc(C(=O)Nc2ccc3oc(-c4ccccc4C)nc3c2)cc(OC)c1OC | nt | nt | nt | nt | i
O=C(CSc1cccc2cccnc12)OCC(=O)c1ccccc1 | i | i | 20µM | i | i
